Bioassay records: PubChem, several laboratories
PERK inhibitor: blocks human PERK kinase | 220,000 compounds, 0.17% hits | CHO PERK-DD fusion, SEAP luminescence translation reporter | Q9NZJ5 | inhibition, % at 5.6 µM;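 active = inhibition above the mean inhibition of all tested compounds plus 3 SD, set separately per screening campaign, cut at about 2.9% in these data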;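 note: PERK kinase domain activated by AP20187 dimerizer at 100 nM; 0% = DMSO with dimerizer and 100% = rapamycin at 8.4 µM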
eIF4H FP inh: inhibitors of RNA binding by human eIF4H | Q15056 | eIF4H fluorescence polarization binding assay | inhibition, % at 35 µM | 290,000 compounds, 0.94% hits | AID 2012;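 note: calls also rest on retests at 20 µM and on dose response follow-up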
PABP1 MLLE inh: inhibitors of microRNA-mediated deadenylation, human PABP1 MLLE binding | P11940 | inhibition, % at 20 µM | GST-MLLE / FITC-PAM2 fluorescence polarization | 360,000 compounds, 0.36% hits; in the data active = inhibition above about 35%, passing the limit was not always enough;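 note: plate controls were DMSO wells with GST-MLLE for no effect and wells lacking GST-MLLE protein for full effect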
Target sequence (P11940 whole entry, looked up): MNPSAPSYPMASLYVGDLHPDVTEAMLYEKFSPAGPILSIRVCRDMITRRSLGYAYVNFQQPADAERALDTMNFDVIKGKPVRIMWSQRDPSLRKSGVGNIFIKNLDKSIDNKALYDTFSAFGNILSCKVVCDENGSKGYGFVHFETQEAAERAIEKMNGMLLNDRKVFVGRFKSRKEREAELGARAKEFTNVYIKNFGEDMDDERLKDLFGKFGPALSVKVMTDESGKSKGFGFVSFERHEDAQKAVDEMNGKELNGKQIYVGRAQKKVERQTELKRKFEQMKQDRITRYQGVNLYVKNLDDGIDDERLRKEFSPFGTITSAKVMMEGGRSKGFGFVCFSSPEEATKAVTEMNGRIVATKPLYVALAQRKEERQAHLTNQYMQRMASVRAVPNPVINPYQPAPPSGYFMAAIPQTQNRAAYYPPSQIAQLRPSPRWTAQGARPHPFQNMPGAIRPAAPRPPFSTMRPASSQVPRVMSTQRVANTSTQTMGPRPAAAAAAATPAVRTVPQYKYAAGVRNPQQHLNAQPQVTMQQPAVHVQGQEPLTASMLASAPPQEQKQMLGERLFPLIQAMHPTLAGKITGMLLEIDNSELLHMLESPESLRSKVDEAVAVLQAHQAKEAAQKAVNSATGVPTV
eIF4E 4G PPI: blocks eIF4E binding to eIF4G; P63073+Q04637; TR-FRET eIF4E-eIF4GI(517-606) binding, 2 h; inhibition, % at 21.7 µM; 220,000 compounds, 0.37% hits; AID 782;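 active = inhibition above about 30%, limit read from the data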;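 note: 0% = full FRET control wells and 100% = background wells lacking eIF4GI fragment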
PABP FP inh: PABP-poly(A) binding inhibition. P11940. PABP-poly(A) RNA binding, fluorescence polarization. calls only at 35 µM. 290,000 compounds, 1% hits. AID 2014;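 note: calls also rest on retests at 20 µM and on dose response follow-up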
* = called active by the depositor; i = inactive; u = inconclusive; x = no result given; + = active, no number. Compounds with a hit are over-represented: about 1.6% of the library has one in this group of screens. Unless noted, the rule behind the calls is not given here.

SMILES | PERK inhibitor | eIF4H FP inh | PABP1 MLLE inh | eIF4E 4G PPI | PABP FP inh
CCCOC1CCCN(C(=O)CCc2nnc(-c3ccc4c(c3)OCO4)o2)C1 (centres undefined) | x | 6 | -14 | x | i
Cc1cccc(CN(C)C[C@H]2OCc3cnnn3CCCC(=O)N([C@H](C)CO)C[C@@H]2C)c1 | x | x | 1 | x | x
O=C1C(NS(=O)(=O)c2cccs2)=C(N2CCN(c3cccc(Cl)c3)CC2)C(=O)c2ccccc21 | -1 | 2.3* | 4 | -2 | +
COc1ccc(N=C2S/C(=C\c3ccc(N4CCOCC4)o3)C(=O)N2CCc2c[nH]c3ccccc23)cc1 | 2 | 7 | 68 | 2 | i
CCN1C(=O)CC(Sc2ccccc2C(=O)O)C1=O (centres undefined) | 2 | -5 | 20 | -1 | i
CCOC(=O)C1(C)CCN1C(=O)c1ccc2ccccc2c1 (centres undefined) | x | x | 2 | x | x
Cn1c(=O)oc2cc(S(=O)(=O)NCc3cccnc3)ccc21 | 2 | 65 | 2 | -2 | +
O=C(O)c1ccc(COc2ccccc2C=C2C(=O)c3ccccc3C2=O)cc1 | 1 | 0 | 13 | 4 | +
[O-][n+]1c2ccccc2[n+]([O-])c2cc(O)ccc21 | x | 106* | 8 | x | +
O=C1CCCC2=C1C(c1ccc(Cl)cc1)n1c(s/c(=C\c3ccc4ccncc4c3)c1=O)=N2 (centres undefined) | 0 | 55* | -53 | 3 | +
C=CCn1c(C(C)(C)C)nc2ccccc21 | -1 | 1 | 6 | 0 | i
O=C(CSc1ccsc1[N+](=O)[O-])Nc1cc(F)ccc1F | 0 | 94 | -7 | 50* | i
Cc1ccc(C(=O)CSc2nc(C(C)C)nc3ccccc23)cc1 | 0 | -1 | 9 | 2 | i
CCc1nc(SCC(=O)c2ccccc2)c2ccccc2n1 | 0 | 4 | 41* | -3 | i
COc1cc(NC(=O)c2ccc3c(=O)n(Cc4ccco4)c(=S)[nH]c3c2)cc(OC)c1OC | 1 | 64* | -50 | -5 | i
Cc1coc2c(C)c3oc(=O)c(CCC(=O)N[C@@H](C)C(=O)N[C@@H](Cc4ccccc4)C(=O)O)c(C)c3cc12 | x | 52 | -2 | x | i
NC(=O)c1ccc(NC(=O)COC(=O)CC2Sc3ccccc3NC2=O)cc1 (centres undefined) | x | x | -11 | x | x
Cc1ccc([C@H]2C(C#N)=C(N)Oc3cc(C)oc(=O)c32)o1 | 2 | 35 | 16 | 5 | i
Cc1nsc(N)c1C(=O)O | 3.4* | -1 | 8 | -4 | i
NNc1nc2c(Cl)ccc(Cl)c2s1 | 0 | 62* | 9 | -1 | +
CNC(=O)c1ccc(-n2cccn2)nc1 | 0 | 5 | 14 | 0 | i
Cn1c(=O)c2c(SCc3ccccc3)nc(-c3ccco3)nc2n(C)c1=O | 4.2* | -7 | x | 2 | i
O=C(O)c1cccc(-n2cccc2/C=C2/NC(=O)N(c3cccc(Cl)c3)C2=O)c1 | 2 | 97* | -67 | 14 | +
Cc1ccc(N2C(=O)C(F)(F)C2c2ccccc2)cc1 (centres undefined) | 0 | 11 | -16 | 2 | i
[O-]/[N+](=C/c1ccc(F)cc1)c1ccc(Cl)cc1 | 1 | -4 | 42* | 4 | i
SMILES | PERK inhibitor | eIF4H FP inh | PABP1 MLLE inh | eIF4E 4G PPI | PABP FP inh
COC(=O)c1c(N)c2ccccc2[nH]c1=O | 1 | -11 | -1 | 2 | i
COc1cc(/C=C2\SC(=O)N(CC(=O)Nc3ccc(C)cc3)C2=O)cc(Cl)c1OCC(=O)O | x | 89* | -5 | x | i
CC(C)CN1CCN(Cc2ccc(CN3CCCCC3)s2)CC1CCO (centres undefined) | 0 | 63* | 0 | -1 | +
CCC(=O)NCCc1cc2ccc(C)cc2[nH]c1=O | 3.3* | 2 | -7 | 2 | i
CCN1C(=O)/C(=C2\Sc3ccccc3N2CC)OC1=S | 0 | -1 | 46* | -5 | i
O=C(NC(=S)NNS(=O)(=O)c1ccccc1)c1ccccc1[N+](=O)[O-] | 1 | 20 | 45* | -4 | i
Cc1cc2cc(CNC(=O)Cc3ccc([N+](=O)[O-])cc3)ccc2n1C | 0 | 47 | 40* | 0 | i
FC(F)(F)c1nc2nccnc2[nH]1 | x | x | -4 | x | x
CC(C)[C@@H]1C=C(C(=O)O)O[C@H](OCCCCO)C1 | x | -3 | 3 | 97* | i
COc1ccc(C)c2sc(=NC(=O)c3ccccc3)n(C)c12 | 1 | -2 | -9 | 3 | i
COc1cc2cc3c(N)c(C(=O)NCc4ccco4)sc3nc2cc1OC | 0 | 82* | 4 | 2 | +
CC1=C(C(=O)N2CCOCC2)CC(CC(=O)NCCN2CCOCC2)C(=O)N1Cc1ccc(F)cc1 (centres undefined) | x | x | 13 | x | x
COc1ccccc1/C=C/C=N/n1c(-c2n[nH]c3c2CCC3)n[nH]c1=S | 0 | 6 | -37 | 3 | i
O=C1NN(c2cccc(Br)c2)C(=O)/C1=C\c1ccc(O)cc1 | x | 0 | -4 | x | i
COCCn1c(=NC(=O)c2ccc3c(c2)OCO3)c(C#N)cc2c(=O)n3cccc(C)c3nc21 | 0 | 3 | x | -1 | i
O=C(Cc1ccc(S(=O)(=O)N2CCOCC2)s1)Nc1nc2c(s1)CCCC2 | 2 | 60* | 9 | 1 | +
O=c1[nH]c2ccccc2[n+]([O-])c1-c1ccccc1 | 1 | -4 | 3 | -3 | i
CC(=O)O[C@H]1C[C@@]2(C)[C@@H](C[C@@H](O)[C@H]3[C@@]4(C)CC[C@@H](O)[C@@H](C)[C@@H]4CC[C@@]32C)/C1=C(\CCC=C(C)C)C(=O)O | x | x | -11 | x | x
O=C(NCCCO)/C(=C\c1ccco1)NC(=O)c1ccco1 | x | -12 | 21 | x | i
Cc1ccc(OCC(=O)NC2=NCCS2)cc1 | 2 | 4 | 17 | -2 | i
CCN(CC(=O)N1CCCC1)S(=O)(=O)c1ccccc1 | x | 72* | 2 | x | +
C/C(=N\NC(=O)c1cc(O)ccc1O)c1cccc(NC(=O)c2cccc(Cl)c2)c1 | x | 85* | 2 | x | +
O=[N+]([O-])c1c(N2CCN(CCO)CC2)nc2ccccn12 | 2 | 6 | 19 | 4 | i
Cc1cc(=O)[nH]c(SCC(=O)NCc2ccco2)n1 | 1 | 68 | 31 | 5 | i
CCCn1c(CCC(=O)O)ccc1-c1ccc(OC)cc1 | 0 | 53* | -25 | 4 | +
O=C(COC(=O)c1ccc(F)c([N+](=O)[O-])c1)NC(=O)NCc1ccccc1 | x | x | 7 | x | x
COCc1ccc(CN2CCc3c([nH]c4ccccc34)C2CC(C)C)o1 (centres undefined) | 2 | 67 | -13 | 2 | +
Cc1ccc(SCc2nc3ncccn3c2Br)cc1 | 1 | -1 | -9 | 3 | i
COc1ccc(C2c3sc(=O)[nH]c3SC3C(=O)N(c4ccccc4)C(=O)C32)cc1 (centres undefined) | 1 | 66* | 26 | 3 | i
Cc1cc(C)n(CC2CC(=O)N(c3ccc(F)c(Cl)c3)C2=O)n1 (centres undefined) | -1 | 4 | 2 | 3 | i
